# Compound activity: PubChem, National Center for Advancing Translational Sciences (NCATS)
# This is a sample that favours compounds with a hit; in the whole collection about 6.4% have one here.
# VP16 counter = Gal4-VP16 reporter inhibition counter-screen; Drosophila S2 Gal4-VP16 UAS-luciferase, luminescence, 20 h; Potency, µM (highest dose often 53.6 µM), without a hit: at the highest dose activity, negative = inhibition, most hits filed as inhibitors; 310,000 compounds, 3.5% hits; AID 2546;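 note: Gal4-VP16 expression switched on by copper sulfate through the metallothionein promoter; nearly all actives have a fitted effect of over 50% in size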
# RORg inh = inhibitors of mouse ROR gamma transcriptional activity. Drosophila S2 Gal4-RORgamma UAS-luciferase reporter, 20 h. AID 2551. Potency, µM (series often up to 53.6 µM), for inactives: top-dose activity change, negative = inhibition, most hits filed as inhibitors. 310,000 compounds, 5.4% hits; note: nearly all actives have a fitted effect of over 60% in size
# Target sequence (P51450 whole entry, looked up, the tested form may be a part): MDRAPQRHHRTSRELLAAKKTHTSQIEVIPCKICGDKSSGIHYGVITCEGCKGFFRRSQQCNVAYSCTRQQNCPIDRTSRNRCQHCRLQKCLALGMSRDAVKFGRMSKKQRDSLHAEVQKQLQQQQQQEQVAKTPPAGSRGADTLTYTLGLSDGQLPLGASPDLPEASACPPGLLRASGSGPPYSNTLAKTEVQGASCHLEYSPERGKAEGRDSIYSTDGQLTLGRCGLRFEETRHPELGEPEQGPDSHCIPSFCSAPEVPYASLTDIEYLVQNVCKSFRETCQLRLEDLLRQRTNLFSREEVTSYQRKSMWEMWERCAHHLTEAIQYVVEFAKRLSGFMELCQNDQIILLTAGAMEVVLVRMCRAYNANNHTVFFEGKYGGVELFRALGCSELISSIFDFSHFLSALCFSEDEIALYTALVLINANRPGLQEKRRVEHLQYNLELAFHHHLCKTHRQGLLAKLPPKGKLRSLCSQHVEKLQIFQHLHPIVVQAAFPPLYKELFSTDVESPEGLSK
#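 Compounds are pin-transferred onto Drosophila Schneider cells expressing a copper-inducible Gal4–ROR gamma transactivation domain fusion. After 1 hr, copper sulfate is added to 700 uM final; luciferase is read 20 hr later.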
# Luc counter = Kinase-Glo luciferase inhibition (counter-screen); Q27757; Kinase-Glo luciferase, ATP luminescence, 8 min; AID 1379; 200,000 compounds, 0.28% hits; Potency, µM (series often up to 38.3 µM), inactives show top-dose activity change, negative = inhibition, actives largely listed as inhibitors; note: nearly all actives have a fitted effect of over 60% in size
#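 Substrate mix (final 50 mM imidazole pH 7.2, 50 mM KCl, 7 mM MgCl2, 10 uM ATP, 0.01% Tween 20, 0.05% BSA) plus pin-tool compound, then Kinase-Glo detection mix; 8 min ambient, luminescence read.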
# * = called active by the depositor; ? = inconclusive; . = no result shown; [ ] = remark or other dose. Calls come from the whole dose curve; as a rule, active = well fitted curve in the direction sought with a large enough effect; inconclusive = small, poorly fitted or top-dose-only effect, or another doubt; inactive = no such curve, though single readings can be large; an effect the other way counts as inactive or inconclusive. % is set by controls: 0 for no effect and ±100 for the full control effect; potency is the fitted concentration of half-maximal effect.
SMILES,VP16 counter,RORg inh,Luc counter
S=c1[nH]nc(-c2ccncc2)n1Cc1ccco1,19%,8%,2%
COC(=O)CSCC(=O)Nc1nnc(-c2cccc(C)c2)s1,-29%,13µM*,2%
CC(=O)N1CCC2(CC1)CC(=O)c1cc(OCC(=O)N3CCOCC3)ccc1O2,-2%,-6%,2%
COc1ccc(Cn2c(SCC#N)nc3ccc(N4CCOCC4)cc3c2=O)cc1,?,10µM*,-7%
COc1ccc(NC(=O)N2CCCC3(CCN(S(C)(=O)=O)CC3)C2)cc1,-2%,-2%,-3%
CN1CCN(c2ncc3nc(-c4cccs4)c(=O)n(CCc4ccccc4)c3n2)CC1,9%,-16%,.
Cc1ccc(C(=O)CC(=O)c2cccc(F)c2)c(O)c1,?,11µM*,-1%
Cc1cc(C)nc(SCCC(=O)Nc2ccccc2Cl)n1,10%,-29%,1%
Cc1noc(-c2ccc(Cl)cc2)c1C(=O)O/N=C(\N)c1ccc(C(C)(C)C)cc1,7.9µM*,7.1µM*,.
c1ccc2nc3c(nc2c1)[nH]c1ccccc13,-8%,?,-4%
O=C(O)CNC(=S)N(Cc1ccccc1)Cc1cccnc1,-4%,14%,3%
O=C(Oc1cccc2cccnc12)c1cccs1,2.8µM*,1.6µM*,1%
CCCCCCCC/C=C\CCCCCCCCOC[C@H](COP(=O)([O-])OCC[N+](C)(C)C)OC(C)=O,1%,-16%,1%
O=C(Nc1ccccc1F)N(Cc1ccc(F)cc1)Cc1nc2ccccc2c(=O)[nH]1,?,-1%,-1%
CCOC(=O)C/C(=N\Nc1ncnc2ccccc12)c1ccccc1,6.3µM*,6.3µM*,.
S=C(Nc1ccc(Cl)cc1Cl)N1CCOCC1,3%,-35%,2%
Cc1ccc(/C=c2/sc3nnc(-c4ccccc4Cl)n3c2=O)o1,?,4.5µM*,-3%
COc1ccc(OC)c(S(=O)(=O)Nc2ccc(Oc3ccccc3)cc2)c1,6.3µM*,?,.
COc1cccc(Cn2c(=O)c(-c3ccc(Cl)cc3)nc3cnc(N4CCOCC4)nc32)c1,-6%,1%,.
COc1ccc(-n2nc(C(=O)NCC(=O)NCCN(C)C)c3ccccc3c2=O)cc1,3%,9%,.
Cc1ccccc1-c1nc(CN2CCCC2c2ccc(F)cc2)c(C)o1 (stereo unspecified),2%,-42%,-3%
COc1ccc(Cc2nc3ccc(C(=O)N(C)Cc4nccs4)cc3o2)cc1OC,?,-5%,.
CCOc1ccccc1NC(=O)NCc1ccc(F)cc1,3%,15%,0%
CCOc1cccc(-c2cc(C(=O)N/N=C/c3cccc(OC)c3O)[nH]n2)c1,.,.,0%
COc1ccc(-n2ncc(C(=O)NC3CC3)c2C2CCN(C(=O)OC(C)(C)C)CC2)cc1,-1%,2%,.
SMILES,VP16 counter,RORg inh,Luc counter
CCOc1ccc(C(=O)COC(C)=O)cc1,11%,23%,-1%
N=C1SCC(=O)N1c1ncc(Cc2ccccc2Cl)s1,0.71µM*,126µM*,-2%
Cc1cc2c(NC(=O)Nc3ccccc3)cccc2nn1,-6%,-5%,.
CCN(CC)C(=O)CSc1nc2cc3c(cc2c(=O)n1Cc1ccc(OC)cc1)OCO3,7%,31%,1%
Cc1cc(C(=O)N/N=C/c2c(C)nn(-c3ccccc3)c2Cl)n[nH]1,8%,14%,.
CCn1nc(C(=O)Nc2nc3ccccc3[nH]2)c2ccccc2c1=O,?,11µM*,0%
COc1ccc(C(C(=O)NCC2CCCO2)N(C(=O)Cn2nnc3ccccc32)c2ccccc2C(C)=O)cc1OC (stereo unspecified),-9%,1%,.
Cc1ccc(S(=O)(=O)CCC(=O)Nc2ccccc2Br)cc1,0%,-17%,.
Cn1ccnc1SCc1cn2cc(Br)ccc2n1,10µM*,11µM*,6%
O=C(Nc1ccc(Cl)c(S(=O)(=O)N2CCOCC2)c1)c1cn2ccccc2n1,-12%,16%,1%
COc1ccc(Br)cc1C(=O)Nc1cccc2ncccc12,-4%,-1%,0%
Cc1ncc(CN2CCC(n3nccc3NC(=O)c3ccccc3)CC2)s1,-5%,25%,.
CC1Cc2cc(S(=O)(=O)CCC(=O)NCc3ccco3)ccc2N1C(=O)C1CC1 (stereo unspecified),6%,-18%,.
COc1ccc(C(=O)OCCN2CCCCC2)cc1,3%[10 µM],5%,-1%
CC(=O)c1cc(NC(=O)c2ccc(Cl)cc2)c(=O)oc1/C=C/N(C)C,?,?,-2%
c1nnc(NC2=NCCC2)s1,3%,-24%,-1%
CC(C)(C)NC(=O)CN(CCN1CCOCC1)C(=O)CNS(=O)(=O)c1ccccc1,-5%,-41%,.
CCn1c(SCC(N)=O)nc2sc3c(c2c1=O)CCCC3,?,11µM*,0%
CCCC(C(=O)NC1CCCC1)N(Cc1ccccc1Cl)C(=O)c1snc(C(N)=O)c1N (stereo unspecified),15%,16%,.
O=C(NCc1nc(-c2ccc(C(F)(F)F)cc2)no1)Nc1ccc(OC(F)(F)F)cc1,?,2%,.
CCCCn1c(Cc2ccccc2)n[nH]c1=S,-24%[0.365 µM],?,9%
O=C(/C=C/c1ccccc1)Nc1cccnc1,-11%,2%,.
O=C(O)CC(NC(=O)Cc1ccccc1)c1cc([N+](=O)[O-])ccc1Cl (stereo unspecified),-7%,1%,2%
CSc1nnc(NC(=O)c2nc(S(=O)(=O)Cc3ccccc3F)ncc2Cl)s1,10µM*,16µM*,.
Cc1cc(NC(=O)COC(=O)C2CCN(S(=O)(=O)c3c(Cl)cccc3Cl)CC2)no1,-5%,5µM*,3%
SMILES,VP16 counter,RORg inh,Luc counter
Cc1nc(NC(=O)c2ccco2)sc1C(=O)O,11µM*,7.1µM*,.
CC(C)c1ccc(-c2cc(C(=O)NN3CCN(C)CC3)c3ccccc3n2)cc1,14µM*,11µM*,-18%
COC(=O)c1cc(N2C(=O)C3C(C2=O)C2(C)C=CC3(C)O2)ccc1Cl (stereo unspecified),5.6µM*,3.5µM*,8%
NS(=O)(=O)c1ccc(CCNc2ncnc3sccc23)cc1,4µM*,?,-1%
CCN(CC)S(=O)(=O)c1ccc(C(=O)NC2=NCCS2)cc1,-3%,-18%,.
NC(N)=NS(=O)(=O)c1ccc(NC(=S)NC(=O)/C=C/c2ccc(F)cc2)cc1,10%,-24%,.
CC(C)CC1=NN(C(=O)c2ccncc2)C(O)(C(F)(F)F)C1 (stereo unspecified),?,-41%,-5%
COc1ccc(C(=O)N2N=C(c3ccccc3)CC2(O)C(F)(F)F)cc1 (stereo unspecified),7%[10 µM],16µM*,-1%
O=C(/C=C/c1ccco1)Nc1ccccc1N1CCCC1,-14%,?,-4%
O=[N+]([O-])c1cccc(-c2ccc(/C=N/NC(=S)Nc3cccc(F)c3)o2)c1,7.1µM*,0.89µM*,.
COc1ccc(/C=N/Nc2nc3ccccc3[nH]2)c(OC)c1OC,-25%,13µM*,.
C=C1C(=O)OC2C[C@@]3(C)CCCC(C)C3=CC12 (stereo partly specified),?,10µM*,0%
